Source: ChEMBL document CHEMBL4513216, “Probing the Open Global Health Chemical Diversity Library for Multistage-Active Starting Points for Next-Generation Antimalarials” (ACS Infect Dis, 2020)
Screen size: about 69,000 compounds; about 8,600 (12%) showed an effect of 50% or more. What follows is part of a selection rich in strong results, with near analogues and random picks from the rest.

Test system: Plasmodium berghei
Test: Screen against P. berghei liver stage (PbLuc), transformed with Luciferase, at 10uM
Assay type: functional, HepG2
Conditions: tested at 10 uM

Compound	INHIBITION [%]
Cc1nn(C)c2c(NCc3ccccc3F)nc(C3CC3)nc12	75.1
Cc1cn[nH]c1C1CCCCN1C(=O)CCc1ccc(F)cc1 (stereo unspecified)	2.6
CC1=N[C@@]2(CC[C@@H]3CN(C(=O)NCc4ccccc4C)C[C@@H]32)C(=O)N1	28.7
Cc1csc([C@@H]2C[C@H]3CN(c4ncc(F)cn4)C[C@H]3O2)n1	22.6
COc1ccc(CN(Cc2c[nH]cn2)CC2CCCO2)c(OC)c1 (stereo unspecified)	25.6
CC1=Nc2c(c(=O)[nH]n2C(C)C)C(c2ccc3nccnc3c2)S1 (stereo unspecified)	58.5
Cc1cc(C)nc(C2CCN(C3CCOCC3)C2)n1 (stereo unspecified)	-10.4
O=C(Nc1cccc(CNCc2cccs2)c1)C1CC1	20.5
COc1ccc(CN2CCC3(CCCN(c4ncc(F)cn4)C3)C2)cc1 (stereo unspecified)	74.2
Cc1ccc(C(=O)N2C[C@H](NS(C)(=O)=O)[C@@H](C(C)C)C2)cc1F	14.3
O=S(=O)(C1CC1)N1CCc2ncnc(-c3ccncc3)c2CC1	12.1
O=C(c1ncn2c1CNS(=O)(=O)c1ccccc1-2)N1CCCCCC1	68.4
CCn1cc2[nH]c(OC)c(CNC(=O)C3CCCN(C)C3)cc-2c1=O (stereo unspecified)	34.4
C=Cn1cc(CN2CCN(CC3(c4ccccc4)CC3)CC2)c(C)n1	26.57
Cc1cc2c(cc1CNC(Cc1cccs1)c1nccs1)OCO2 (stereo unspecified)	28.375
CCn1cc(NC(=O)C2CCN(CC(=O)NCC(C)C)CC2)cn1	37.4
Cn1nc(CN2CCCC2)c2c1CN(C(=O)c1cccnc1)CC2	-31.3
Cc1nn(C)c(N(C)C)c1CNCc1nnc2n1CCCCC2	-7.94
CN1CCc2onc(Cn3cccc3)c2C1	-7.24
COc1ccc(C[C@H]2CN(Cc3ccoc3)CC[C@@H]2OC)cc1	58.3
c1cc(CNCC2CNc3ccnn3C2)cc(OC2CCCCC2)n1 (stereo unspecified)	40.2

Compound	INHIBITION [%]
O=C(COCC1CC1)Nc1ncccc1I	-2.98
COCC1CN(C(=O)[C@H]2CCCO2)Cc2nnn(CC3CC3)c21 (stereo partly specified)	-4.99
CC(C)CS(=O)(=O)CC(=O)NC(C)(C)c1cccc(F)c1	52.2
Cc1nc(CN2CCN(c3ccc4nncn4n3)C(C)C2)oc1C (stereo unspecified)	7.27
CCCn1nc2c(cc1=O)CN(Cc1ccccn1)CC2	58.3
FC(F)(F)C1CN(Cc2cnc3c(-c4ccccc4)cnn3c2)CCO1 (stereo unspecified)	25.9
COCCN1C(=O)C2(CCC(C(=O)Nc3ccc(C)cc3)CC2)N=C1C (stereo unspecified)	31.4
CC(C)=CCN1C[C@@H]2CC[C@H]1CN(C(=O)CCc1nnc(C)[nH]1)C2	41.2
Cn1ncc2c1CCCC2NCc1cccc(OC2CCCC2)c1 (stereo unspecified)	50.5
c1coc(-c2nnc(CN3CCCC3Cn3cncn3)o2)c1 (stereo unspecified)	17.5
CNS(=O)(=O)c1ccc(CN2CCCN(CC(C)C)CC2)cc1	34.1
CN(CC1(CO)CCOCC1)[C@@H]1c2ccccc2C2(CCNCC2)[C@H]1O	21.55
Cc1c(NCc2cccnc2)cccc1C(=O)N1CCC(N(C)C)C1 (stereo unspecified)	24.4
OC1CCN(C2CCN(c3ccc(Cn4ccnc4)cn3)CC2)CC1	24.4
CN(C)Cc1csc(-c2nccn2Cc2ccc(C(=O)O)cc2)c1	37.4
Cc1ccc(CC(=O)N2CCOCC2c2c(C)n[nH]c2C)cc1 (stereo unspecified)	67.5
CCS(=O)(=O)N1C[C@@H](Oc2ccccn2)[C@H]2OCCC[C@H]21	-14.4
CNCCCNc1nc(C2CCCC2)nc2c1cnn2C	37.1
Cc1cccc(CN2C[C@@H]3CN(C(=O)c4cnoc4C)C[C@@H]3C2=O)n1	1.34
Cc1ccc(-c2nc(CN3CCN(CC(=O)N(C)C)CC3)cs2)o1	15.3
